The source of these data is PubChem BioAssay (NCI).

Structures are written as SMILES. The panel holds about 83,000 compounds, 20% with a hit somewhere; the sample as a whole holds those more often.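 Percent growth is the endpoint: 0 to 100 indicates growth inhibition (40 means 60% inhibition), 0 means no net growth, and negative values indicate cell death.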 Unmarked numbers belong to inactive results. Calls of active or inactive are those of the source. Rule for the calls: active = growth percent below 10; inactive = the rest.

Among the test systems are HCT-15 colon; HT29 colon; SNB-75 CNS; SNB-19 CNS; U251 CNS; PC-3 prostate; SK-MEL-5 melanoma; UACC-62 melanoma; LOX IMVI melanoma; SK-MEL-28 melanoma; SK-MEL-2 melanoma; EKVX NSCLC; SN12C renal; UO-31 renal; TK-10 renal; ACHN renal; A498 renal; MOLT-4 leukemia; CCRF-CEM leukemia; CAKI-1 renal.
Holding throughout (assay): NCI-60 one-dose screen, 48 h (100 = growth as untreated, 0 = no growth, -100 = all killed)
Holding throughout (settings): 10 µM unless noted

Take `CCOc1c(B(O)O)cccc1-c1nc2ccc3[nH]ncc3c2c2c1CCCC2`: the growth in the test with HCT-15 colon is 48.4%; in the test on HT29 colon, 78.7%; in the test with SNB-75 CNS, -38.5% (active); in the test on SNB-19 CNS it was 85.2%; in the test with U251 CNS, 75.4%; in the test with PC-3 prostate, 68.3%. The growth with SK-MEL-5 melanoma is 86.7%; in the test on UACC-62 melanoma, 88.1%; with LOX IMVI melanoma, 37%; in the test with SK-MEL-28 melanoma it was 96.5%; in the test with SK-MEL-2 melanoma, 113%; in the test with EKVX NSCLC, 47.5%. Also, the growth was 62.7% in the test on SN12C renal; 29.9% with UO-31 renal; 19.7% with TK-10 renal; 51.1% in the test with ACHN renal; 61.8% with A498 renal; 28.8% with MOLT-4 leukemia.

With `CCCCOc1ccc(/C=N/NC(N)=S)cc1`, the growth in the test with HCT-15 colon was 55.7%; in the test with HT29 colon, 61.5%; in the test on SNB-75 CNS, 72.9%; in the test on SNB-19 CNS, 89.8%; with U251 CNS, 89.9%; with PC-3 prostate, 81%. The growth in the test with SK-MEL-5 melanoma was 95.7%; in the test on UACC-62 melanoma, 75.5%; with LOX IMVI melanoma it was 94.2%; in the test with SK-MEL-28 melanoma, 96.5%; with SK-MEL-2 melanoma it was 85.1%; with EKVX NSCLC, 85.9%. Further, the growth in the test with SN12C renal is 67.5%; in the test with UO-31 renal it was 43.7%; in the test on TK-10 renal, 77.3%; with ACHN renal, 92.3%; with A498 renal, 79.4%; in the test on CCRF-CEM leukemia, 37.4%. In addition, the growth with MOLT-4 leukemia was 46%.

With `CN1CCN(c2ccc(-c3ccc4ncc(C#N)c(Nc5ccc(F)c(Cl)c5)c4c3)cn2)CC1`, the growth is 13.4% in the test with HCT-15 colon; 36.6% in the test with HT29 colon; 64.1% in the test on SNB-75 CNS; 74.7% in the test on SNB-19 CNS; 57% in the test on U251 CNS; 58.5% in the test on PC-3 prostate. Also, the growth with SK-MEL-5 melanoma is 82.9%; with UACC-62 melanoma, 86%; in the test on LOX IMVI melanoma it was 68.8%; with SK-MEL-28 melanoma, 70.3%; with SK-MEL-2 melanoma, 49.7%; in the test with EKVX NSCLC, 48.4%. The growth was 62.5% in the test with SN12C renal; 28.7% with UO-31 renal; 34.1% in the test on TK-10 renal; 17.4% in the test with ACHN renal; 27.2% in the test with CAKI-1 renal; 37.8% with CCRF-CEM leukemia. In addition, the growth in the test on MOLT-4 leukemia was 38.2%.

Consider `CCOC(=O)/C(C#N)=C\Nc1ccc2ncnc(Nc3ccc(Cl)cc3Cl)c2c1`, for which the growth in the test on HCT-15 colon is 92.7%; in the test with HT29 colon it was 79.4%; with SNB-75 CNS, 91.3%; in the test with SNB-19 CNS, 86.4%; in the test with U251 CNS, 81.4%; in the test on PC-3 prostate, 59.3%. Besides, the growth in the test on SK-MEL-5 melanoma is 78.3%; with UACC-62 melanoma, 90%; with LOX IMVI melanoma, 87.4%; in the test on SK-MEL-28 melanoma, 109%; in the test on SK-MEL-2 melanoma it was 110%; in the test with EKVX NSCLC, 41.7%. The growth was 89.5% with SN12C renal; 42% in the test on UO-31 renal; 44.2% in the test with TK-10 renal; 62.9% in the test with ACHN renal; 48.7% in the test with A498 renal; 70.9% with CCRF-CEM leukemia. Also, in the test with MOLT-4 leukemia, the growth is 58.8%.

For the molecule `CCOC(=O)c1c(C)oc2ncnc(N3CCN(C(=O)COc4ccc(C(C)(C)C)cc4)CC3)c12`, the growth was 79.8% in the test on HCT-15 colon; 90.2% with HT29 colon; 93.5% in the test on SNB-75 CNS; 85.4% in the test with SNB-19 CNS; 89.5% with U251 CNS; 59.3% in the test with PC-3 prostate. Moreover, the growth with SK-MEL-5 melanoma is 34.8%; with UACC-62 melanoma, 42.9%; in the test on LOX IMVI melanoma it was 75.5%; in the test on SK-MEL-28 melanoma it was 85.4%; with SK-MEL-2 melanoma, 93.7%; in the test on EKVX NSCLC, 74%. Further, the growth is 82.7% in the test on SN12C renal; 94.1% with TK-10 renal; 85.9% with ACHN renal; 84.3% in the test with CAKI-1 renal; 82% in the test with A498 renal; 76.2% with CCRF-CEM leukemia. In addition, the growth with MOLT-4 leukemia is 59.1%.

Regarding `O=C(CSc1nccc(Nc2ccc(S(=O)(=O)Nc3nccs3)cc2)n1)c1ccc(C(F)(F)F)cc1`, the growth with HCT-15 colon was 103%; with HT29 colon, 106%; in the test with SNB-75 CNS, 91.5%; in the test with SNB-19 CNS it was 93.2%; in the test on U251 CNS, 86.6%; in the test with PC-3 prostate it was 93.2%. The growth in the test on SK-MEL-5 melanoma was 95.1%; in the test on UACC-62 melanoma, 93.2%; in the test on LOX IMVI melanoma it was 99.2%; in the test with SK-MEL-28 melanoma it was 108%; with SK-MEL-2 melanoma, 102%; in the test with EKVX NSCLC, 94.4%. Besides, the growth with SN12C renal was 102%; in the test on TK-10 renal, 112%; in the test with ACHN renal it was 100%; in the test with CAKI-1 renal, 90.1%; in the test with A498 renal, 109%; in the test on CCRF-CEM leukemia, 108%. Further, the growth in the test with MOLT-4 leukemia was 112%.

For `COc1ccc(C(=O)C(C)C)c2ccccc12`, the growth in the test on HCT-15 colon was 99.6%; with HT29 colon, 106%; in the test on SNB-75 CNS, 115%; in the test on SNB-19 CNS, 108%; with U251 CNS, 110%; in the test with PC-3 prostate, 93.4%. Besides, the growth in the test with SK-MEL-5 melanoma was 109%; in the test with UACC-62 melanoma, 106%; in the test on LOX IMVI melanoma, 96.4%; with SK-MEL-28 melanoma, 126%; with SK-MEL-2 melanoma it was 97.9%; with EKVX NSCLC, 94.7%. Also, the growth was 109% with SN12C renal; 90.8% in the test on UO-31 renal; 90.5% in the test with TK-10 renal; 100% in the test on ACHN renal; 99% with A498 renal; -25.6% (active) in the test on CCRF-CEM leukemia. For the same molecule, the growth in the test on MOLT-4 leukemia is 97.2%.

In the case of `CNC(=O)c1[nH]cc(-c2ccccc2)c1-c1cc(OC)c2c(c1OC)OCO2`, the growth with HCT-15 colon is 104%; in the test on HT29 colon it was 91.5%; with SNB-75 CNS, 70.9%; with SNB-19 CNS it was 90.6%; with U251 CNS, 96%; with PC-3 prostate it was 98.3%. Also, the growth in the test with SK-MEL-5 melanoma is 105%; with UACC-62 melanoma it was 90.8%; in the test with LOX IMVI melanoma, 98.5%; in the test on SK-MEL-28 melanoma, 108%; in the test on SK-MEL-2 melanoma it was 102%; with EKVX NSCLC, 98%. The growth in the test with SN12C renal is 91.1%; in the test with UO-31 renal, 83.8%; with TK-10 renal, 106%; with ACHN renal, 95.8%; in the test with A498 renal it was 95.4%; with CCRF-CEM leukemia, 108%. For the same molecule, in the test on MOLT-4 leukemia, the growth was 101%.
